# This is part of a sample that, as a whole, favours compounds with a hit. Of some 79,000 tested, about 15% had one in any assay. Values without a mark were called inactive. The source made the active and inactive calls. Rule as the data show it: active = growth inhibition above about 70%; inactive = the rest.
# What was measured:
# [1] = NCI Yeast Anticancer Drug Screen. Data for the rad52 strain (AID 147);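 also: 0% = growth of vehicle-treated control cultures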; details: S. cerevisiae rad52 mutant growth inhibition, stronger effect = higher value
# Method in brief: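 Genetically altered yeast (DNA damage repair defect) treated with compound; inhibition calculated relative to vehicle.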
# [2] = NCI Yeast Anticancer Drug Screen. Data for the rad50EPP+ strain (AID 151);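 also: 0% = growth of vehicle-treated control cultures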; details: S. cerevisiae rad50 mutant strain, stronger effect = higher value
# Method in brief: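 Strain rad50EPP+; compound exposure; % growth inhibition vs vehicle.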
# [3] = NCI Yeast Anticancer Drug Screen. Data for the mgt1 strain (AID 153); details: S. cerevisiae mgt1 mutant growth inhibition, stronger effect = higher value
# Method in brief: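 Read-out: yeast growth inhibition vs vehicle control. Strain mgt1, drawn from a panel altered in DNA damage repair or cell cycle control.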
# [4] = NCI Yeast Anticancer Drug Screen. Data for the rad14 strain (AID 159);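 also: 0% = growth of vehicle-treated control cultures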; details: S. cerevisiae rad14 strain growth inhibition, stronger effect = higher value
# Method in brief: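 Here, inhibition of yeast growth was measured after compound exposure, using a strain with a genetic defect in DNA damage repair and vehicle-treated cultures as the reference.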
# [5] = NCI Yeast Anticancer Drug Screen. Data for the CLN2oe strain (AID 163);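 also: 0% = growth of vehicle-only control cultures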; details: S. cerevisiae CLN2oe strain, stronger effect = higher value
# Method in brief: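 Strain altered in cell-cycle control, incubated with compound; growth compared to solvent-treated controls.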
# [6] = NCI Yeast Anticancer Drug Screen. Data for the wt2 strain (AID 169);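 also: 0% = growth of vehicle-treated yeast cultures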; details: S. cerevisiae wt2 strain growth inhibition, stronger effect = higher value
# Method in brief: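 Steps: yeast strain treated with compound; growth recorded; inhibition calculated relative to cultures given vehicle alone.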
# [7] = NCI Yeast Anticancer Drug Screen. Data for the mlh1 strain (AID 171);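 also: 0% = growth of vehicle-treated control cultures of the same strain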; details: S. cerevisiae mlh1 strain growth inhibition, stronger effect = higher value
# Method in brief: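 Yeast screen: mutant strain plus compound, growth scored against vehicle control wells.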
# [8] = NCI Yeast Anticancer Drug Screen. Data for the sgs1 strain (AID 173);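 also: 0% = growth of vehicle-only control cultures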; details: S. cerevisiae sgs1 mutant, stronger effect = higher value
# Method in brief: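 Inhibition of yeast growth served as the measure. The mutant strain was treated with each compound, and growth was normalised to cultures receiving vehicle alone.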
# [9] = NCI Yeast Anticancer Drug Screen. Data for the rad18 strain (AID 177); details: S. cerevisiae rad18 mutant growth inhibition, stronger effect = higher value
# Method in brief: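 Inhibition values reflect reduced yeast growth compared with vehicle-treated controls, using a strain engineered with a DNA damage repair defect.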
# [10] = NCI Yeast Anticancer Drug Screen. Data for the wt1 strain (AID 149);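 also: 0% = growth of vehicle-treated wt1 cultures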; details: S. cerevisiae wt1 strain (SPY 50644) growth inhibition, stronger effect = higher value
# Method in brief: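 Measured: growth of wt1 yeast under compound versus vehicle treatment, reported as inhibition.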
# [11] = NCI Yeast Anticancer Drug Screen. Data for the rad50 strain (AID 155);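 also: 0% = growth of vehicle-only cultures of the same strain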; details: S. cerevisiae rad50 strain growth inhibition, stronger effect = higher value
# Method in brief: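 Growth of the mutant yeast was measured after compound exposure and referenced to vehicle-treated cultures.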
# [12] = NCI Yeast Anticancer Drug Screen. Data for the mec2-1 strain (AID 157); details: S. cerevisiae mec2-1 strain, stronger effect = higher value
# Method in brief: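 Cells of the genetically defined mec2-1 yeast strain are incubated with test compound. Inhibition of growth is calculated against vehicle-treated controls.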
# [13] = NCI Yeast Anticancer Drug Screen. Data for the sgs1 mgt1 strain (AID 161);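 also: 0% = growth of cultures given vehicle only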; details: S. cerevisiae sgs1 mgt1 strain, stronger effect = higher value
# Method in brief: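 Genetically altered yeast, compound exposure, growth inhibition relative to vehicle.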
# [14] = NCI Yeast Anticancer Drug Screen. Data for the cln2 rad14 strain (AID 165);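 also: 0% = growth equal to vehicle treated cultures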; details: S. cerevisiae cln2 rad14 strain, stronger effect = higher value
# Method in brief: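 The screen exposed genetically defined yeast (cln2 rad14) to test compounds and scored growth inhibition relative to vehicle-treated controls.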
# [15] = NCI Yeast Anticancer Drug Screen. Data for the bub3 strain (AID 167); details: S. cerevisiae bub3 mutant strain, stronger effect = higher value
# Method in brief: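 Whole-cell yeast assay. The mutant strain was incubated with compounds, and growth inhibition was determined by comparison with vehicle-treated cells.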
# [16] = NCI Yeast Anticancer Drug Screen. Data for the mlh1 rad18 strain (AID 175); details: S. cerevisiae mlh1 rad18 strain growth inhibition, stronger effect = higher value
# Method in brief: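 Compound-treated yeast growth, normalised to vehicle controls. Strain bears defined DNA repair mutations.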
# [17] = at 5.0 µM (retest, dose inferred, filed as 0.5)
# [18] = at 50.0 µM (retest, dose inferred, filed as 5.0)
structure (smiles),measurement,setting,value
[Pt].c1ccc(P(CCP(c2ccccc2)c2ccccc2)CCP(c2ccccc2)c2ccccc2)cc1,growth inhibition,[1]; at 1.2 µM,-15%
same,growth inhibition,[1]; at 3.7 µM,2%
same,growth inhibition,[1]; at 11.0 µM,7%
same,growth inhibition,[1]; at 33.0 µM,89% (active)
same,growth inhibition,[1]; at 100.0 µM,84% (active)
same,growth inhibition,[2]; at 1.2 µM,-8%
same,growth inhibition,[2]; at 3.7 µM,-1%
same,growth inhibition,[2]; at 11.0 µM,11%
same,growth inhibition,[2]; at 33.0 µM,61%
same,growth inhibition,[2]; at 100.0 µM,85% (active)
same,growth inhibition,[3]; at 1.2 µM,-5%
same,growth inhibition,[3]; at 3.7 µM,-18%
same,growth inhibition,[3]; at 11.0 µM,2%
same,growth inhibition,[3]; at 33.0 µM,92% (active)
same,growth inhibition,[3]; at 100.0 µM,94% (active)
same,growth inhibition,[4]; at 1.2 µM,4%
same,growth inhibition,[4]; at 3.7 µM,-2%
same,growth inhibition,[4]; at 11.0 µM,22%
same,growth inhibition,[4]; at 33.0 µM,81% (active)
same,growth inhibition,[4]; at 100.0 µM,91% (active)
same,growth inhibition,[5]; at 1.2 µM,-18%
same,growth inhibition,[5]; at 3.7 µM,-4%
same,growth inhibition,[5]; at 11.0 µM,4%
same,growth inhibition,[5]; at 33.0 µM,95% (active)
same,growth inhibition,[5]; at 100.0 µM,88% (active)
same,growth inhibition,[6]; at 1.2 µM,-7%
same,growth inhibition,[6]; at 3.7 µM,-4%
same,growth inhibition,[6]; at 11.0 µM,2%
same,growth inhibition,[6]; at 33.0 µM,83% (active)
same,growth inhibition,[6]; at 100.0 µM,93% (active)
same,growth inhibition,[7]; at 1.2 µM,5%
same,growth inhibition,[7]; at 3.7 µM,-5%
same,growth inhibition,[7]; at 11.0 µM,-1%
same,growth inhibition,[7]; at 33.0 µM,94% (active)
same,growth inhibition,[7]; at 100.0 µM,92% (active)
same,growth inhibition,[8]; at 1.2 µM,2%
same,growth inhibition,[8]; at 3.7 µM,5%
same,growth inhibition,[8]; at 11.0 µM,41%
same,growth inhibition,[8]; at 33.0 µM,96% (active)
same,growth inhibition,[8]; at 100.0 µM,94% (active)
same,growth inhibition,[9]; at 1.2 µM,-33%
same,growth inhibition,[9]; at 3.7 µM,6%
same,growth inhibition,[9]; at 11.0 µM,20%
same,growth inhibition,[9]; at 33.0 µM,94% (active)
same,growth inhibition,[9]; at 100.0 µM,83% (active)
O=C1c2ccccc2C(=O)c2cc(S(=O)(=O)Nc3ccccc3)ccc21,growth inhibition,[10]; at 1.2 µM,5%
same,growth inhibition,[10]; at 3.7 µM,9%
same,growth inhibition,[10]; at 11.0 µM,8%
same,growth inhibition,[10]; at 33.0 µM,9%
same,growth inhibition,[10]; at 100.0 µM,4%
same,growth inhibition,[2]; at 1.2 µM,9%
same,growth inhibition,[2]; at 3.7 µM,21%
same,growth inhibition,[2]; at 11.0 µM,34%
same,growth inhibition,[2]; at 33.0 µM,45%
same,growth inhibition,[2]; at 100.0 µM,47%
same,growth inhibition,[11]; at 1.2 µM,1%
same,growth inhibition,[11]; at 3.7 µM,7%
same,growth inhibition,[11]; [17],60%
same,growth inhibition,[11]; at 11.0 µM,11%
same,growth inhibition,[11]; at 33.0 µM,23%
same,growth inhibition,[11]; [18],49%
same,growth inhibition,[11]; at 50.0 µM,96.2% (active)
same,growth inhibition,[11]; at 100.0 µM,22%
same,growth inhibition,[12]; at 1.2 µM,-1%
same,growth inhibition,[12]; at 3.7 µM,5%
same,growth inhibition,[12]; [17],33%
same,growth inhibition,[12]; at 11.0 µM,12%
same,growth inhibition,[12]; at 33.0 µM,21%
same,growth inhibition,[12]; [18],61%
same,growth inhibition,[12]; at 50.0 µM,91.4% (active)
same,growth inhibition,[12]; at 100.0 µM,19%
same,growth inhibition,[4]; at 1.2 µM,-1%
same,growth inhibition,[4]; at 3.7 µM,1%
same,growth inhibition,[4]; at 11.0 µM,7%
same,growth inhibition,[4]; at 33.0 µM,12%
same,growth inhibition,[4]; at 100.0 µM,11%
same,growth inhibition,[13]; [17],51%
same,growth inhibition,[13]; [18],61%
same,growth inhibition,[13]; at 50.0 µM,96.2% (active)
same,growth inhibition,[5]; at 1.2 µM,-6%
same,growth inhibition,[5]; at 3.7 µM,-15%
same,growth inhibition,[5]; at 11.0 µM,5%
same,growth inhibition,[5]; at 33.0 µM,7%
same,growth inhibition,[5]; at 100.0 µM,2%
same,growth inhibition,[14]; [17],22%
same,growth inhibition,[14]; [18],37%
same,growth inhibition,[14]; at 50.0 µM,92.2% (active)
same,growth inhibition,[15]; at 1.2 µM,0%
same,growth inhibition,[15]; at 3.7 µM,4%
same,growth inhibition,[15]; [17],58%
same,growth inhibition,[15]; at 11.0 µM,24%
same,growth inhibition,[15]; at 33.0 µM,33%
same,growth inhibition,[15]; [18],84% (active)
same,growth inhibition,[15]; at 50.0 µM,96.1% (active)
same,growth inhibition,[15]; at 100.0 µM,25%
same,growth inhibition,[6]; at 1.2 µM,3%
same,growth inhibition,[6]; at 3.7 µM,6%
same,growth inhibition,[6]; at 11.0 µM,9%
same,growth inhibition,[6]; at 33.0 µM,14%
same,growth inhibition,[6]; at 100.0 µM,8%
same,growth inhibition,[7]; at 1.2 µM,0%
same,growth inhibition,[7]; at 3.7 µM,2%
same,growth inhibition,[7]; at 11.0 µM,10%
same,growth inhibition,[7]; at 33.0 µM,14%
same,growth inhibition,[7]; at 100.0 µM,12%
same,growth inhibition,[16]; [17],77% (active)
same,growth inhibition,[16]; [18],75% (active)
same,growth inhibition,[16]; at 50.0 µM,97.7% (active)
same,growth inhibition,[9]; at 1.2 µM,0%
same,growth inhibition,[9]; at 3.7 µM,2%
same,growth inhibition,[9]; at 11.0 µM,9%
same,growth inhibition,[9]; at 33.0 µM,19%
same,growth inhibition,[9]; at 100.0 µM,-78%
CC(=O)O[C@H]1C(=O)[C@@]2(C)[C@H]([C@H](OC(=O)c3ccccc3)[C@]3(O)C[C@H](OC(=O)[C@H](O)[C@@H](NC(=O)c4ccccc4)c4ccccc4)C(C)=C1C3(C)C)[C@]1(OC(C)=O)CO[C@@H]1C[C@@H]2O,growth inhibition,[10]; at 1.2 µM,-1%
same,growth inhibition,[10]; at 3.7 µM,-2%
same,growth inhibition,[10]; at 11.0 µM,-2%
same,growth inhibition,[10]; at 33.0 µM,-3%
same,growth inhibition,[10]; at 100.0 µM,-18%
same,growth inhibition,[2]; at 1.2 µM,-4%
same,growth inhibition,[2]; at 3.7 µM,-2%
same,growth inhibition,[2]; at 11.0 µM,-2%
same,growth inhibition,[2]; at 33.0 µM,3%
same,growth inhibition,[2]; at 100.0 µM,0%
same,growth inhibition,[3]; at 1.2 µM,-2%
same,growth inhibition,[3]; at 3.7 µM,-2%
same,growth inhibition,[3]; at 11.0 µM,-3%
same,growth inhibition,[3]; at 33.0 µM,-3%
same,growth inhibition,[3]; at 100.0 µM,-7%
same,growth inhibition,[11]; at 1.2 µM,-1%
same,growth inhibition,[11]; at 3.7 µM,-2%
same,growth inhibition,[11]; at 11.0 µM,0%
same,growth inhibition,[11]; at 33.0 µM,-1%
same,growth inhibition,[11]; at 50.0 µM,23.4%
same,growth inhibition,[11]; at 100.0 µM,-6%
same,growth inhibition,[12]; at 1.2 µM,-5%
same,growth inhibition,[12]; at 3.7 µM,-2%
same,growth inhibition,[12]; at 11.0 µM,2%
same,growth inhibition,[12]; at 33.0 µM,-4%
same,growth inhibition,[12]; at 50.0 µM,18.3%
same,growth inhibition,[12]; at 100.0 µM,-10%
same,growth inhibition,[4]; at 1.2 µM,-1%
same,growth inhibition,[4]; at 3.7 µM,-2%
same,growth inhibition,[4]; at 11.0 µM,1%
same,growth inhibition,[4]; at 33.0 µM,-2%
same,growth inhibition,[4]; at 100.0 µM,-5%
same,growth inhibition,[13]; at 50.0 µM,-9%
same,growth inhibition,[5]; at 1.2 µM,-4%
same,growth inhibition,[5]; at 3.7 µM,-4%
same,growth inhibition,[5]; at 11.0 µM,-5%
same,growth inhibition,[5]; at 33.0 µM,-7%
same,growth inhibition,[5]; at 100.0 µM,-13%
same,growth inhibition,[14]; at 50.0 µM,24.1%
same,growth inhibition,[15]; at 1.2 µM,-5%
same,growth inhibition,[15]; at 3.7 µM,-5%
same,growth inhibition,[15]; at 11.0 µM,2%
same,growth inhibition,[15]; at 33.0 µM,-13%
same,growth inhibition,[15]; at 50.0 µM,-4.15%
same,growth inhibition,[15]; at 100.0 µM,-3%
same,growth inhibition,[6]; at 1.2 µM,-2%
same,growth inhibition,[6]; at 3.7 µM,-2%
same,growth inhibition,[6]; at 11.0 µM,-4%
same,growth inhibition,[6]; at 33.0 µM,-4%
same,growth inhibition,[6]; at 100.0 µM,-5%
same,growth inhibition,[7]; at 1.2 µM,-1%
same,growth inhibition,[7]; at 3.7 µM,-4%
same,growth inhibition,[7]; at 11.0 µM,-3%
same,growth inhibition,[7]; at 33.0 µM,-4%
same,growth inhibition,[7]; at 100.0 µM,-6%
same,growth inhibition,[8]; at 1.2 µM,-3%
same,growth inhibition,[8]; at 3.7 µM,-3%
same,growth inhibition,[8]; at 11.0 µM,-1%
same,growth inhibition,[8]; at 33.0 µM,-3%
same,growth inhibition,[8]; at 100.0 µM,-4%
